CBFb RUNX1 block = qHTS Assay for Compounds Blocking the Interaction Between CBF-beta and RUNX1 for the Treatment of Acute Myeloid Leukemia; Runt-related transcription factor 1 (Homo sapiens) + Core-binding factor subunit beta …; AlphaScreen CBFb-His/RUNX1-biotin binding, biochemical; Potency, µM (highest dose often 59.8 µM), for the others: at the top dose activity, negative = inhibition, most hits filed as inhibitors; 230,000 tested, under 10 active; further: % of control where 0% means no effect
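Compounds were screened at multiple concentrations against a preformed CBF-beta(His)/RUNX1(biotin) complex (30 nM of each) for 15 min at room temperature, followed by 90 min with nickel and streptavidin beads and AlphaScreen reading.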
PLK1 PBD block = qHTS for Inhibitors of PLK1-PDB (polo-like kinase 1 - polo-box domain): Primary Screen | Serine/threonine-protein kinase PLK1 (Homo sapiens), P53350 | Plk1 PBD binding of FITC phosphopeptide, fluorescence polarization | Potency, µM, for the others: max response, negative = inhibition, hits mostly inhibitors | hit rate 2.8% among 360,000 | AID 720504, 2013; further: potency means the concentration at half of the fitted maximal effect; series mostly up to about 57 µM; on the % scale 0 is the no-effect control and ±100 the full control effect; nearly all actives have a fitted effect of over 65% in size
Target sequence (P53350 whole entry, looked up, the tested form may be a part): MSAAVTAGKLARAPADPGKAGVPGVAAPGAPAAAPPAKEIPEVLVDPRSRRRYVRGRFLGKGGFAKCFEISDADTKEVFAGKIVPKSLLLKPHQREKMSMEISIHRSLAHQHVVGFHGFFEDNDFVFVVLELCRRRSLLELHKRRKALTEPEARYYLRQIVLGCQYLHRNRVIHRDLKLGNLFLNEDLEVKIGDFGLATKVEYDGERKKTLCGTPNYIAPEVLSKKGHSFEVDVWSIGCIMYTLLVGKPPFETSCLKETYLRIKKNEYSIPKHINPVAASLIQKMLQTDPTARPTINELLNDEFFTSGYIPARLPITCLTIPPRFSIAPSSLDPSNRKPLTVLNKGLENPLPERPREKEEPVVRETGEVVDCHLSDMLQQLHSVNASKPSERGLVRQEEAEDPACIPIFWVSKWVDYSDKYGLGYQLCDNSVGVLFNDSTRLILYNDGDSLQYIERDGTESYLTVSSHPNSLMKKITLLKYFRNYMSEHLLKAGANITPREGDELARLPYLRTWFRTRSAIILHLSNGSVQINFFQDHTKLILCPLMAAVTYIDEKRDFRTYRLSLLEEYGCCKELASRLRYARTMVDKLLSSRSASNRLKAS
MBNL1-CUG inh = qHTS Assay for Inhibitors of MBNL1-poly(CUG) RNA binding | hit rate 0.036% among 280,000 | TR-FRET MBNL1-His/biotin-(CUG)12 binding, 665/545 ratio | Muscleblind-like protein 1 (Homo sapiens), Q9NR56 | AID 2675, 2010 | Potency, µM (top dose mostly 57.5 µM), for inactives: top-dose activity change, negative = inhibition, most hits filed as inhibitors; active means well fitted inhibition curve with a large enough effect in the signal ratio, with a control signal flat, not every such curve was filed as active; inconclusive means small, poorly fitted or top-dose-only effect, or effect the other way, or a change in a side signal; inactive means no such curve, though single readings can be large or run the other way; the % refers to the signal ratio; further: potency means the concentration at half of the fitted maximal effect; on the % scale 0 is the no-effect control and ±100 the full control effect
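MBNL1-His + Biotin-(CUG)12, cpd titration 92 nM–58 uM; Tb anti-His Ab 0.055 ng/ul, SA-XL665 5 nM (final); 60 min RT; ratiometric 665/545 nm, Ex 340 nm; normalized to buffer and full-complex controls.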
VDR inhibitor = Inhibitors of the vitamin D receptor (VDR): qHTS; Vitamin D3 receptor (Homo sapiens), P11473; VDR-SRC2-3 peptide fluorescence polarization, 2 h; Potency, µM, inactives show max response, negative = inhibition, usual class: inhibitors; hit rate 0.93% among 400,000; AID 504847, 2011; further: potency means the concentration at half of the fitted maximal effect; on the % scale 0 is the no-effect control and ±100 the full control effect
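Two reagent solutions held at 4 deg C in the dark were dispensed, compounds pinned at 23 nl, and the mixture incubated 2 h at room temperature. Read-out: fluorescence polarization of VDR–SRC2-3 peptide binding.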
KCNH2 3.1 block = qHTS for Inhibitors of KCHN2 3.1: Mutant qHTS; U2OS KCNH2 3.1, thallium flux FluxOr; hits give low values; Potassium voltage-gated channel subfamily H member 2, brain isoform KCNH2 3.1 (human); AID 720553, 2013; activity change, % (tested at about 1.8 µM); hit rate 0.95% among 340,000;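 active means maximum activity change below -70%; inconclusive means maximum activity change from -70% to -50%; inactive means maximum activity change above -50%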;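 further: thallium influx rate constant from kinetic fluorescence after stimulation buffer; on the % scale 0 is the no-effect control and ±100 the full control effect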
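Normalized rate constant (relative to positive and negative DMSO controls) derived from a 2 min kinetic fluorescence read after stimulation; U2OS cells expressing the 3.1 isoform via virus at 1.77 x 10^8 /mL.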
hERG WT inh = qHTS for Inhibitors of KCHN2 3.1: Wildtype qHTS | activity change, % at 1.84 µM | hit rate 0.37% among 340,000 | Voltage-gated inwardly rectifying potassium channel KCNH2 (Homo sapiens), Q12809 | U2OS, BacMam KCNH2, thallium flux FluxOr; hits give low values | AID 720551, 2013;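 active means maximum activity change below -70%; inconclusive means maximum activity change between -70% and -50%; inactive means maximum activity change above -50%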; further: on the % scale 0 is the no-effect control and ±100 the full control effect
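U2OS cells were transduced with wild-type KCNH2 virus (2.03 x 10^8 / mL) for 4 h at room temperature, then cultured overnight at 37 C. Thallium flux was read with FluxOr dye. Rate constants were normalized to DMSO controls.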
The depositor's hits bear a star; ? = inconclusive; nt = no result shown; ! = not confirmed by another sample; [ ] = another dose, or the depositor's remark. Shown are actives, neighbours in structure and some others; about 3.8% of the full set was active somewhere. Unless noted, the call rests on the fitted dose curve; in most records, active means well fitted curve in the direction sought with a large enough effect; inconclusive means small, poorly fitted or top-dose-only effect, or another doubt; inactive means no such curve, though single readings can be large; an effect the other way counts as inactive or inconclusive.

SMILES | CBFb RUNX1 block | PLK1 PBD block | MBNL1-CUG inh | VDR inhibitor | KCNH2 3.1 block | hERG WT inh
O=C(NCCCN1CCN(c2ccccc2F)CC1)c1sc2ncccc2c1-n1cccc1 | nt | nt | nt | 6.0% | nt | nt
COC(=O)CCC(=O)OC1(C)C(=O)C=C2C=C(C3CC3)N(c3ccc(OC)cc3)C=C2C1=O (stereo unspecified) | 10.4%[13.1 µM] | nt | nt | nt | nt | nt
CCOC(=O)c1sc(NC(=O)c2cc(-c3ccccc3C)nc3ccccc23)c(C#N)c1C | -1.2% | 5.32µM* | -4.4% | -10.2% | -6.9 | -5.8
Cc1nn(C)c(C)c1CCC(=O)N1CCCC(C(=O)c2cccc(OC(C)C)c2)C1 (stereo unspecified) | nt | 26.7µM* | 4.6% | -24.3% | -30.9 | -16.0
Cc1cccc(NC(=O)c2sc(NC(=O)c3ccco3)c(C#N)c2C)c1C | -3.6% | -15.6% | 15.5% | 15.6% | -83.0* | 6.8
Cc1cc(S(=O)(=O)N2CCN(c3c(C)cccc3C)CC2)ccc1F | 7.1% | -0.4% | 0.7% | 16.3% | 22.7 | -3.5
O=[N+]([O-])c1cccc2nc(-c3ccccc3)c(-c3ccccc3)nc12 | nt | 2.9% | ? | -11.6% | -108.3* | -132.2*
Cc1cccc(C)c1NC(=O)Cn1nnc(C(=O)NCc2ccc(F)cc2)c1N | nt | nt | nt | 12.8% | nt | nt
CCn1c(=O)c(-c2ccccc2)c(O)c2ccccc21 | 1.2% | -4.7% | -4.5% | -10.3% | 4.7 | -7.0
Cn1c(=O)[nH]c(=O)c2c1nc(N1CCCC1)n2CC(O)COc1ccccc1 (stereo unspecified) | 1.2% | -11.5% | -2.9% | -7.2% | -5.2 | 0.0
c1ccc2[nH]c(-c3ccnc4ccccc34)nc2c1 | 2.8% | -1.1% | ? | 1.3% | 0.4 | 16.5
O=C(CN1CCN(C(=O)N2CCOCC2)CC1)Nc1ccc(Br)cc1 | 1.0% | -13.6% | 5.2% | -4.6% | -70.5* | -118.2*
Cc1ccc2c(CN3CCN(C(=O)c4ccc(Br)cc4)CC3)cc(=O)oc2c1 | nt | nt | nt | 6.0% | nt | nt
Cc1ccc(CNC(=O)c2nc(S(=O)(=O)Cc3ccc(C)cc3)ncc2Cl)cc1 | nt | nt | nt | -8.3% | nt | nt
COc1ccc(N2CC(O)=C(c3nc(C)cs3)C2=N)cc1 | -8.4% | -5.9% | 6.8% | 4.3% | -1.1 | -16.8
CCOC(=O)c1cc(-c2ccccc2)sc1NC(=O)COC | -9.0% | -18.1% | 106.4% | -15.7% | -4.8 | -8.8
Cc1nnc(N2CCCC(C(=O)NCc3ccc(OC(C)C)cc3)C2)c2nn(-c3ccccc3)c(C)c12 (stereo unspecified) | nt | -7.3% | ? | -11.3% | -81.6* | -9.1
COc1cc(OC)c(N(C)C(=O)C2CCCN(c3ncnc4c3nc3n4CCCCC3)C2)cc1Cl (stereo unspecified) | nt | nt | nt | 15.4% | nt | nt
COCCNc1ncnc2ccc(-c3ccc(N(C)C)cc3)cc12 | nt | nt | nt | 39.8µM* | nt | nt
CCOC(=O)c1c(N)sc2c1CCC(CC)C2 (stereo unspecified) | 2.5% | ? | -4.2% | -9.5% | -1.6 | 10.7
Fc1ccc(-n2c(=S)[nH]c3cccnc32)cc1 | nt | 11.9µM* | 35.2% | -15.5% | 16.4 | 8.2
COC(=O)[C@@H](N)CS | -12.5% | 23.8µM* | -6.9% | 20µM*! | -9.9 | -7.1
COc1ccc(NC(=O)c2cc3c(=O)n(Cc4cccnc4)ccc3nc2C)c(OC)c1 | nt | nt | nt | 13.5% | nt | nt
Cn1c(=O)c2c(=O)cc(NNC(=O)CC#N)[nH]c2n(C)c1=O | 2.9% | 29.9µM* | -9.7% | -25.7% | -5.0 | 2.5
Cc1oc(-c2ccc(Cl)cc2)nc1CN1CCC(C(=O)NCc2ccco2)CC1 | 3.3% | -10.1% | -4.9% | -1.3% | -71.0* | 18.4
